Data from PubChem BioAssay (Tox21).
Inconclusive results are not listed. Values without a mark were called inactive. The source made the active and inactive calls. Calls come from the whole dose curve; as a rule, active = well fitted inhibition curve with a large enough effect in the repeat runs; inconclusive = weak or mixed curves, or effect the other way; inactive = no such curve, though single readings can be large or run the other way.

target: Nuclear receptor ROR-gamma (Homo sapiens) (UniProt P51449); test: qHTS assay to identify small molecule antagonists of the retinoid-related orphan receptor gamma (ROR-gamma) signaling pathway (AID 1159521; note: nearly all actives have a fitted effect of over 50% in size; for activity change, negative = inhibition: top concentration of the series differs between compounds); settings: Tet-on RORgamma CHO cells, RORE-luciferase, 16 h; series mostly up to 92.4 µM; activity change, negative = inhibition: at the top concentration
Excerpt: U.S. Tox21 Program National Center for Advancing Translational Sciences [NCATS] NIH Chemical Genomics Center [NCGC] U.S. Environmental Protection Agency [EPA] National Institutes of Environmental Health Sciences [NIEHS] National Toxicology Program [NTP] U.S. Food and Drug Administration [FDA] Tox21 Assay Overview: Nuclear steroid hormone receptors are involved in many biological processes including inflammatory responses, cell proliferation, and apoptosis. Environmental factors or compounds disrupting these nuclear receptor pathways and gene expression may promote susceptibility to immunotoxicants and autoimmune diseases. One important group of these expression factors are the retinoid-related orphan receptors. To assess compounds that may interfere with the retinoid-related orphan receptor gamma (ROR-gamma) transcription factor, a cell-based luciferase assay was used. The CHO cell-based assay utilizes a TET-inducible ROR expression factor and ROR response element-LUC reporter gene. Reporter gene activity was induced using Doxycycline Hyclate and measured after 16 hr incubation. Tet-on ROR gamma CHO cells were used to screen against the Tox21 10K compound library for ROR gamma antagonists by quantification of decreased reporter gene activity in terms of decreased luminescence.
Tox21 Assay Protocol Summary: Tet-on ROR gamma CHO cells were dispensed at 1,000 cells in 4 uL of culture medium per well into white wall/solid bottom 1536-well plates using a Multidrop Combi (Thermo Scientific, Waltham, MA) dispenser. Following incubation at 37 C and 5% CO2 for 4 hr, 23 nL of compounds dissolved in DMSO, positive controls or DMSO only were transferred by a Pintool station (Kalypsys, San Diego, CA) and after 2 hr incubation at 37 C, one ul of 1 uM (final concentration) of Doxycycline Hyclate was added to all the wells by using a Flying Reagent Dispenser (FRD) (Aurora Discovery, San Diego, CA). After 16 hr incubation at 37 C and 5% CO2, 5 uL of ONE-Glo reagent (Promega Corporation, Madison, WI) was added to each assay plate using FRD. After 30 min incubation at room temperature, luminescence was quantified on a ViewLux plate reader (Perkin Elmer, Waltham, MA).
% is set by controls: 0 for no effect and ±100 for the full control effect; potency is the fitted concentration of half-maximal effect.

| Structure (SMILES) | activity change, negative = inhibition | Potency |
| --- | --- | --- |
| CCCC/C=C/CCCCO | -3.36% |  |
| Cc1cc(N)c(S(=O)(=O)O)cc1Cl | 24.6% |  |
| C=CC(=O)OCC(CO)(COCC(COC(=O)C=C)(COC(=O)C=C)COC(=O)C=C)COC(=O)C=C |  | 2.7 µM (active) |
| CCC(C)Nc1ccc(NC(C)CC)cc1 (stereo not given) |  | 27.8 µM (active) |
| Cc1cc(=O)oc2cc(N(C)C)ccc12 | 41.1% |  |
| CCCCCCCCNC(C)C(O)c1ccc(SC(C)C)cc1 (stereo not given) |  | 23.7 µM (active) |
| CCCCCCCCCCCCCCCC[N+](C)(C)CCN(Cc1ccc(OC)cc1)c1ncccn1 |  | 33.5 µM (active) |
| CSc1cnc(C)cn1 | -10.5% [at 240 µM] |  |
| CCCC1O[C@@H]2C[C@H]3[C@@H]4CCC5=CC(=O)C=C[C@]5(C)[C@H]4[C@@H](O)C[C@]3(C)[C@]2(C(=O)CO)O1 (stereo not given in full) |  | 48.6 µM (active) |
| O=C(O)c1ccc(Cl)c(Cl)c1 | -4.1% |  |
| Cc1nc(-c2ccc3c(c2)CCN(CCC2CCC(NC(=O)/C=C/c4ccc(F)cc4)CC2)CC3)no1 (stereo not given) |  | 1.94 µM (active) |
| NNc1nc(-c2ccc([N+](=O)[O-])cc2)cs1 |  | 10.9 µM (active) |
| CCCCCCCCCCCCCCCS(=O)(=O)Oc1ccccc1 | -0.392% [at 42.5 µM] |  |
| [O-][n+]1ccccc1SSc1cccc[n+]1[O-] |  | 0.058 µM (active) |
| CCN1/C(=C/C=C/c2sc3ccccc3[n+]2CC)Sc2ccccc21 |  | 2.31 µM (active) |
| CCCCN1CCCC[C@H]1C(=O)Nc1c(C)cccc1C | -19.3% [at 42.5 µM] |  |
| CCC1OCC(COc2ccc(Oc3ccccc3)cc2)O1 (stereo not given) | 14.4% |  |
| CCCCCCC[N+](CC)(CC)CCCCc1ccc(Cl)cc1 | -1.48% [at 42.5 µM] |  |
| Oc1ccc2cc(SSc3ccc4cc(O)ccc4c3)ccc2c1 |  | 48.6 µM (active) |
| COc1cccc(N)c1 | 11.2% |  |

| Structure (SMILES) | activity change, negative = inhibition | Potency |
| --- | --- | --- |
| CC1(C)CCC(C)(C)c2cc(C(=O)Nc3ccc(C(=O)O)cc3)ccc21 |  | 61.1 µM (active) |
| COc1cc(-c2ccc(N=C=O)c(OC)c2)ccc1N=C=O | 1.95% [at 42.5 µM] |  |
| Cc1[nH]cnc1C[C@H]1CCc2c(C)c3ccccc3n2C1=O |  | 23.7 µM (active) |
| CCCCCCCCCCCCCCCCCC[N+](C)(C)Cc1ccccc1 |  | 15.5 µM (active) |
| Nc1nc2ccccc2n1Cc1ccc(F)cc1 |  | 10.6 µM (active) |
| Nc1cc(C(F)(F)F)ccc1S |  | 26.6 µM (active) |
| COc1cc(-c2nc(NC(=O)c3cc4cc(C)cc(C)c4n3CC(=O)O)sc2CCC2CCCCC2)c(OC)cc1Cl |  | 19.9 µM (active) |
| CC(=O)N1CCN(c2ccc(OC[C@H]3CO[C@](Cn4ccnc4)(c4ccc(Cl)cc4Cl)O3)cc2)CC1 |  | 9.69 µM (active) |
| O=C(OCC(COC(=O)c1ccccc1)(COC(=O)c1ccccc1)COC(=O)c1ccccc1)c1ccccc1 | -21.3% |  |
| Oc1ccc(C2(c3ccc(O)cc3)CC3CC2C2CCCC32)cc1 (stereo not given) |  | 46.6 µM (active) |
| CCN(C(=O)N(CC)c1ccccc1)c1ccccc1 | -1.46% |  |
| CCCCCCCC/C=C\CCCCCCCCOCCO |  | 20 µM (active) |
| C/C=C(\C)C(=O)OCc1ccccc1 | 12.4% |  |
| CC(C)(C)c1ccc(C(=O)CCCN2CCC(OC(c3ccccc3)c3ccccc3)CC2)cc1 |  | 11.9 µM (active) |
| N=C1N=C(N)c2ccccc21 |  | 48.6 µM (active) |
| C1CCCC1 | 5.48% |  |
| CCN(C(=O)c1cc(C)cc(OC[C@H](C)Nc2ccncc2)c1)C(C)C | -11.4% [at 42.5 µM] |  |
| CC1=C(C(=O)OC(C)C)C(c2cccc([N+](=O)[O-])c2)C(C(=O)OC2CN(C(c3ccccc3)c3ccccc3)C2)=C(N)N1 (stereo not given) |  | 21.1 µM (active) |
| Cc1cc(O)c(Cl)c(C)c1Cl | -12% |  |
| Oc1ccc2c(c1)-c1ccccc1C2 | 11.7% |  |
